An excerpt weighted towards active compounds, which were near 3.9% of everything screened.
HT1080-NT tox: qHTS for induction of synthetic lethality in tumor cells producing 2HG: qHTS for the HT-1080-NT fibrosarcoma cell line; hit rate 1.6% among 360,000; HT-1080-NT fibrosarcoma viability, CellTiter-Glo ATP luminescence, 48 h; Potency, µM (top dose mostly 46.1 µM), inactives show top-dose activity, negative = less viability, most hits filed as cytotoxic;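 further: NT is the 2HG producing partner of a matched IDH1 knockdown line; 0% = DMSO-treated cells and -100% = media-only wells without cells; nearly all actives have a fitted effect of over 55% in size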
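Viability of the 2HG-overproducing fibrosarcoma line after 48 hours of compound exposure at 37 degrees C was determined by luminescence with CellTiter-Glo, and concentration-effect curves were then fitted and categorized.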
S2 tox: Viability Counterscreen for Primary qHTS for Inhibitors of ATXN expression; S2 cells (HEK-293 line with an ATXN2-luciferase reporter) viability, CellTiter-Fluor protease fluorescence, 24 h; Potency, µM (titrated, usually from 56.7 µM), hits mostly cytotoxic; hit rate 0.49% among 400,000; further: nearly all actives have a fitted effect of over 40% in size
HepG2 tox-1: qHTS for Inhibitors of TGF-b: Cytotox Counterscreen | HepG2 CAGA-GFP viability, ATP luminescence, 18 h | Potency, µM (titrated, usually from 46.1 µM), for the others: top-dose activity change, negative = cytotoxicity, actives largely listed as cytotoxic | hit rate 0.76% among 410,000 | AID 588856, 2011
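CellTiter-Glo luminescence gave cytotoxicity after 18 hours at 37 degrees C. The cells were HepG2 CAGA-GFP in 1% FBS DMEM, stimulated with 500 pg/mL TGF-beta after compound addition. %Activity was normalised to no-cell wells (complete cell-killing) and DMSO (no toxicity), and curves were fitted and classified.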
HT1080 IDH1KD tx: qHTS for induction of synthetic lethality in tumor cells producing 2HG: qHTS for the HT-1080-IDH1KD cell line; HT-1080 IDH1 knockdown viability, ATP luminescence, 48 h; Potency, µM (top dose mostly 46.1 µM), without a hit: top-dose activity, negative = toxicity, hits mostly cytotoxic; hit rate 2% among 360,000; AID 686971, 2013;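 further: 0% = DMSO wells and -100% = cell-free medium wells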
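Using the IDH1-knockdown HT-1080 line run in the same batch and compound series as the NT line, viability after 48 h at 37 °C was determined by CellTiter-Glo luminescence and expressed as % activity.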
TGFb SMAD3 inh: qHTS for Inhibitors of TGF-b; Potency, µM (series often up to 46.1 µM), for the others: at the highest dose activity, negative = inhibition, actives largely listed as inhibitors; hit rate 1.2% among 410,000; HepG2 CAGA-GFP TGF-b/SMAD3 reporter, GFP fluorescence, 18 h; TGF-beta stimulated, 500 pg/mL final; further: on the % scale 0 is the no-effect control and ±100 the full control effect; nearly all actives have a fitted effect of over 65% in size
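Read-out: total well GFP (ex488/em500-530) summed from mean per-cell fluorescence. Cells: HEPG2 CAGA-GFP, 1% FBS DMEM, 18 h at 37 degrees C with 500 pg/mL final TGF-beta. Unstimulated wells served as the full-inhibition control; stimulated DMSO wells = 0%.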
ATXN2 expr inh: Primary qHTS for Inhibitors of ATXN expression; Potency, µM (highest dose often 57 µM), without a hit: at the highest dose activity change, negative = inhibition, most hits filed as inhibitors; hit rate 0.72% among 360,000; HEK-293 ATXN2-luciferase reporter, luminescence, 24 h; AID 1745845, 2022; further: on the % scale 0 is the no-effect control and ±100 the full control effect; nearly all actives have a fitted effect of over 55% in size
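qHTS (up to 57 uM final) was run with 24 h compound exposure of reporter cells at 37 °C. Each well was multiplexed: SteadyGlo luminescence measured ATXN2-luciferase expression after a fluorogenic Gly-Phe-AFC viability readout (25 uM final).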
TGFb CAGA inh: qHTS for Inhibitors of TGF-b: Confirmation of Cherry Picks; shares compounds with TGFb SMAD3 inh; HepG2 CAGA-GFP TGF-b reporter, GFP fluorescence, 18 h; cells stimulated with TGF-beta, 500 pg/mL; Potency, µM (highest dose often 46.1 µM), inactives show top-dose activity, negative = inhibition, most hits filed as inhibitors; hit rate 63% among 1,600; AID 720534, 2013; further: on the % scale 0 is the no-effect control and ±100 the full control effect; nearly all actives have a fitted effect of over 65% in size
HepG2 tox-2: qHTS for Inhibitors of TGF-b: Cytotox Counterscreen for Cherry Picks | Potency, µM (highest dose often 46.1 µM), without a hit: at the highest dose activity, negative = cytotoxicity, most hits filed as inhibitors | hit rate 27% among 1,600 | HepG2 CAGA-GFP viability, ATP luminescence, 18 h; cells stimulated with TGF-beta, 500 pg/mL | shares compounds with TGFb SMAD3 inh; further: on the % scale 0 is the no-effect control and ±100 the full control effect; nearly all actives have a fitted effect of over 70% in size
TGFb CCL64 inh: qHTS for Inhibitors of TGF-b: CCL64 Cells Orthogonal Assay for Cherry Picks; CCL64 CAGA-GFP reporter, TGF-b stimulated, GFP fluorescence, 18 h; hit rate 41% among 1,600; shares compounds with TGFb SMAD3 inh; Potency, µM (series often up to 46.1 µM), inactives show top-dose activity, negative = inhibition, hits mostly inhibitors; AID 720536, 2013; further: nearly all actives have a fitted effect of over 65% in size
TGFb COP inh: qHTS for Inhibitors of TGF-b: Hit Validation in HepG2 Cells using COP promoter | shares compounds with TGFb SMAD3 inh | HepG2 COP-GFP TGF-b reporter, GFP fluorescence, 18 h; cells stimulated by added recombinant TGF-beta | Potency, µM (highest dose often 46.1 µM), for inactives: at the highest dose activity, negative = inhibition, usual class: inhibitors | hit rate 3% among 1,600; further: nearly all actives have a fitted effect of over 70% in size
The depositor's hits bear a star; i = inactive; ? = inconclusive; . = no result given; ! = not active in a repeat. The call rests on the fitted dose curve; in most records, active means well fitted curve in the direction sought with a large enough effect; inconclusive means small, poorly fitted or top-dose-only effect, or another doubt; inactive means no such curve, though single readings can be large; an effect the other way counts as inactive or inconclusive. Potency means the concentration at half of the fitted maximal effect.

SMILES	HT1080-NT tox	S2 tox	HepG2 tox-1	HT1080 IDH1KD tx	TGFb SMAD3 inh	ATXN2 expr inh	TGFb CAGA inh	HepG2 tox-2	TGFb CCL64 inh	TGFb COP inh
O=C(Nc1ccc(N2CCN(C(=O)c3ccco3)CC2)c(Cl)c1)c1cccnc1	4%	i	3%	-3%	-1%	-12%	.	.	.	.
O=C(Nc1nc(-c2ccccn2)cs1)c1ccc([N+](=O)[O-])o1	-18%	?	-58%	?	8.9µM*	?	15µM*	16µM*	?	17%
CCN(CC)S(=O)(=O)c1cccc(NC(=O)Nc2cccc(C(F)(F)F)c2)c1	?	?	11µM*	21µM*	7.9µM*	22µM*	10µM*	?	8.2µM*	87%
O=C(NNC(=O)c1ccc([N+](=O)[O-])o1)c1ccccc1	?	?	-26%	?	7.9µM*	-24%	16µM*	18µM*	3%	52%
CN(C)S(=O)(=O)N1CCc2ccc(NC(=O)c3ccc(C(F)(F)F)cc3)cc2C1	16µM*	i	-38%	?	?	-9%	0%	?	-24%	1%
Cc1cc(Nc2nc3ccccc3[nH]c2=O)n(-c2ccccc2)n1	?	i	-5%	?	10µM*	-1%	8.2µM*	-25%	12µM*	43%
COc1ccc(NC(=O)CC2C(=O)N(c3ccc(C)cc3)C(=O)N2CCc2ccccc2)cc1 (stereo unspecified)	.	?	-25%	.	?	-2%	.	.	.	.
Oc1cccc(NC(=S)N=Nc2c(O)[nH]c3ccc(Br)cc23)c1	?	i	-105%	21µM*	?	-25%	.	.	.	.
CC(C)(C)OC(=O)N1CCC(CC2CC(c3ccccc3)=NO2)(C(=O)NCc2ccccc2)CC1 (stereo unspecified)	2%	?	-15%	2%	?	-9%	.	.	.	.
CC(C)c1ccc(NC(=O)c2cc3c(=O)[nH]c4ccccc4c3n2C)cc1	.	i	-11%	.	9%	-16%	.	.	.	.
COC(=O)c1ccc2nc(-c3ccc4c(c3)OCO4)cn2c1	12%	i	8%	23%	?	?	.	.	.	.
Oc1c(CN2CCCCC2)cc(Br)c2cccnc12	?	3.5µM*	-46%	?	2.8µM*	4µM*	21µM*	?	7.3µM*	19%
Cc1cccc(CS(=O)(=O)c2ncc(Cl)c(C(=O)NCc3ccc4c(c3)OCO4)n2)c1	-13%	?	14µM*	-17%	7.9µM*	.	5.8µM*	13µM*	2.9µM*	?
Cc1ccc(S(=O)(=O)c2nnn3c2nc(N2CCC(C)CC2)c2cc(Cl)ccc23)cc1C	.	i	1%	.	0%	8%	.	.	.	.
O=[N+]([O-])c1ccc(Oc2ccc(S(=O)(=O)Nc3ccccc3)cc2)cc1	?	i	-24%	?	3%	-14%	.	.	.	.
Cc1ccc(S(=O)(=O)N(CC(=O)Nc2ccc(Cl)c([N+](=O)[O-])c2)C2CCCCC2)cc1	-1%	i	-14%	-23%	10µM*	2%	?	-23%	?	28%
COc1ccccc1NC(=O)c1nc(S(=O)(=O)Cc2ccccc2)ncc1Cl	12µM*	?	-40%	3.7µM*	4.5µM*	?	2.9µM*	5.8µM*	2.1µM*	15µM*
O=C(/C=C/c1ccc(NC(=O)c2ccccc2-c2ccccc2C(=O)O)cc1)c1ccccc1	?	i	-70%	?	?	.	.	.	.	.
O=C(Nc1cccc(S(=O)(=O)Nc2ccccc2Cl)c1)c1ccc(Cl)nc1	-4%	i	-29%	-8%	13µM*	-22%	8.2µM*	-15%	-2%	10%
COc1ccc(CC2(CO)CCN(Cc3ccc(OC(F)(F)F)cc3)CC2)cc1	?	?	20µM*	-21%	14µM*	?	.	.	.	.
CC(=O)Nc1cc(C(=O)N2CCSCC2)cc2ncn(CCc3ccccn3)c12	.	i	.	.	.	.	.	.	.	.
O=C(NC1CC1)[C@@H]1C[C@H](Sc2nc3ccccc3[nH]2)CN1CC1CCCCC1	.	i	.	.	.	.	.	.	.	.
CCN1CCN(Cc2ccc(NC(=O)c3cc(NC(=O)c4cncc(-c5ccc(C#N)cc5)c4)cc(OC)c3)cc2C(F)(F)F)CC1	?	16µM*	2µM*!	?	5.6µM*	25µM*!	?	16µM*	26µM*	?
COc1cccc(-c2cc(=O)c3cc(NC(=O)c4ccc(Cl)cc4)ccc3[nH]2)c1	-6%	i	17%	0%	-3%	8%	.	.	.	.
CC(=O)Nc1ccc(NC2=CC(=O)c3ccccc3C2=O)cc1	?	i	-27%	?	?	17%	.	.	.	.
CC(=O)N1CCCC1c1nc2ccccc2n1Cc1ccccc1 (stereo unspecified)	.	i	2%	.	4%	3%	.	.	.	.
C=CCn1c(CSCc2ccc(Cl)cc2)nnc1SCC(=O)NCc1ccccc1	1%	?	-39%	5%	8.9µM*	12%	?	-9%	-34%	5%
